Bioassay records (PubChem)
The sample as a whole holds a higher share of hits than the screen did.
Tg IFNy HTS – inhibitors of Toxoplasma gondii growth with IFN-gamma. Toxoplasma gondii growth in IFN-gamma-treated host cells; hits give low values. activity change, negative = inhibition, % (test concentration not listed). AID 1259416. 3.8% of 69,000 active; in the data active = activity change below about -70%, passing the limit was not always enough;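 also: host cells are HeLa cells infected with Toxoplasma gondii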
Numbers without * were called inactive; i = inactive; ! = a repeat was not active.

SMILES	Tg IFNy HTS
Brc1ccc2oc(-c3ccn[nH]3)cc2c1	-27
COC(=O)[C@@]12OC[C@]34[C@H]([C@@H](O)[C@@H]1O)[C@@]1(C)CC(=O)C(=O)C(C)[C@@H]1C[C@H]3OC(=O)[C@H](OC(=O)/C=C(\C)C(C)C)[C@@H]24 (stereo not given in full)	-89*
CC1CNc2c(cccc2S(=O)(=O)N[C@@H](CCCN=C(N)N)C(=O)N2CC[C@@H](C)C[C@@H]2C(=O)O)C1 (stereo not given in full)	7
O=C(Nc1cnn(Cc2ccccc2F)c1)c1ccc(N2CCCCC2)cc1	-95*
Cc1cnc(C(=O)N2CCC(N3CCOCC3)CC2C(=O)O)cn1 (stereo not given)	93
CO[C@H]1CN(C)C(=O)c2ccc(NC(=O)c3nc4ccccc4s3)cc2OC[C@@H](C)N(Cc2cccnc2)C[C@@H]1C	16
COCCNC(=O)C[C@H]1CC[C@@H]2[C@H](COC[C@H](O)CN2Cc2ccc(Cl)c(Cl)c2)O1	10
CCOC(=O)c1cc(C(N)=S)c(C)nc1C(F)(F)F	-79*
O=c1cc(CSc2nc3ccccc3o2)[nH]c2nc3ccccc3n12	-97*
Cn1c(CN2CCC(OCc3cccnc3)CC2)cc2ccccc21	-42
Cc1nc2sc(C(=O)c3ccc(Br)cc3)c(N)c2c(C)c1C	-95*
Cc1cccc(Nc2nc(C(=O)Nc3cccc(Cl)c3)nc3ccccc23)c1	30
N#Cc1ccc(C#CCOC(=O)Nc2ccc(OC(F)(F)F)cc2)cc1	34
CC(=O)OC[C@H]1O[C@@H](Sc2cccc3cccnc23)[C@H](OC(C)=O)[C@@H](OC(C)=O)[C@H]1OC(C)=O	4
COc1cc(NC(=O)c2cc3ccccc3o2)ccc1NC(=O)c1cccs1	-111*
O=C(NCCc1c[nH]c2ccc(Cl)cc12)c1cccs1	11
CCOc1ccccc1CN(Cc1ccoc1)C1CC1	59
CCc1[nH]c2ccc(CNC(=O)COc3ccccc3O)cc2c1C	18
C[C@H]1CN([C@@H](C)CO)C(=O)c2cc(-c3ccc(F)cc3)cnc2O[C@H]1CN(C)S(C)(=O)=O	-3
COc1cccc(-c2nn(C)c3c2[C@H]2CN(S(C)(=O)=O)C[C@@H]2C3)c1	-4
CCC(C)[C@H]1O[C@]2(CC[C@@H]1C)C[C@@H]1C[C@@H](C/C=C(\C)[C@@H](OC3C[C@H](OC)C(O[C@H]4C[C@H](OC)[C@@H](O)[C@H](C)O4)[C@H](C)O3)[C@@H](C)/C=C/C=C3\CO[C@@H]4[C@H](O)C(C)=C[C@@H](C(=O)O1)[C@]34O)O2 (stereo not given in full)	-80*
COc1ccc(-c2ccc3c(c2)[C@@H]2[C@@H](CCN2C(=O)Nc2ccccc2OC)[C@@H](CO)N3C)cc1	-72*
COc1ccc(/C=C(\NC(=O)c2cccs2)c2nc3ccccc3[nH]2)cc1OC	26
CC(=O)O[C@@]12CO[C@@H]1C[C@H](O)[C@@]1(C)C(=O)[C@H](O)C3=C(C)[C@@H](OC(=O)[C@H](O)[C@@H](NC(=O)OC(C)(C)C)c4ccccc4)C[C@@](O)([C@@H](OC(=O)c4ccccc4)[C@H]21)C3(C)C	-72*!
COc1ccc(-n2nnc(C(C)=O)c2NCc2ccco2)cc1	62
SMILES	Tg IFNy HTS
Cc1cccc(C(=O)N2CCC3OCCCC3(COCC3CC3)C2)n1 (stereo not given)	2
CCn1c(C2CCN(C(=O)c3ccc(-c4ccccc4)[nH]3)CC2)n[nH]c1=O	26
Clc1cccc2c3c([nH]c12)CCN(Cc1cc2n(n1)CCCNC2)C3	1
c1ccc2c(c1)OCC(c1csc3ncnc(N4CCCCC4)c13)O2 (stereo not given)	-90*
Cc1nc(C)n(CCNC(=O)C(C)Cc2cccs2)n1 (stereo not given)	-7
CCCN1C(=O)CCc2cc(NC(=O)C(CC)c3ccccc3)ccc21 (stereo not given)	-82*
CN1CCN(C(=O)C[C@H]2CC[C@H]3[C@H](COc4ccc(NC(=O)c5cccs5)cc4C(=O)N3C)O2)CC1	-11
O=c1[nH]c2ccccc2c(O)c1-c1nc(-c2cccc(Cl)c2)no1	43
O=C(c1cc(=O)[nH]c2cc(F)ccc12)N1CCCC(N2CCCC2)C1 (stereo not given)	-39
CCOC(=O)c1cnc2oc3ccc(O)cc3c2c1-c1ccccc1	14
Cc1cccc(-c2nnc(-c3nc(N4CCCCC4C)c4ccccc4n3)o2)c1 (stereo not given)	27
CCCc1nc(N2CCC(O)(c3ccccc3)C2)c2cnn(C)c2n1 (stereo not given)	-16
O=S(=O)(c1ccccc1Cl)N1CCc2nc(-c3ccccc3)sc2C1	-15
CC(C)c1ccc(S(=O)(=O)c2cnc(N3CCC(C(N)=O)(N4CCCCC4)CC3)nc2N)cc1	27
O=C(CSc1nccc2ccccc12)NC1CCCOC1 (stereo not given)	-8
COc1ccccc1OCC(=O)n1nc(N)c2c(C(F)(F)F)cc(C)nc21	32
CNC(=O)C(C)N(C)Cc1nc2ccccc2n1CC(C)C (stereo not given)	33
Cc1nc(-c2ccc(Cl)cc2)sc1CCNC(=O)c1ccccc1	-43
CC1CCCCN1CCCNC(=O)c1nc(-c2ccc(Cl)cc2)n2c1CCCCC2 (stereo not given)	-37
CCS(=O)(=O)N1C[C@H]2CCCO[C@H]2[C@@H](Nc2ccccn2)C1	6
Cc1nc(-c2ccccn2)nc(SCC(=O)N2CCOCC2)c1Cl	-24
Cc1noc(C)c1S(=O)(=O)N1CCCC1C(=O)Nc1ccc2c(c1)N(C)CCC2 (stereo not given)	15
C[C@H]1CN([C@@H](C)CO)C(=O)c2cccc(NS(=O)(=O)c3ccc(F)cc3)c2O[C@H]1CN(C)Cc1ccc(Cl)c(Cl)c1	-78*
Cc1ccc(-c2nnc(-c3nc(NCc4cccc(C)c4)c4ccccc4n3)o2)cc1	24
CCC1CCCCN1C(=O)CCNc1c(-c2ccc(C)cc2)nc2cnccn12 (stereo not given)	227
